Screens (PubChem BioAssay)
BCR signal inh = qHTS Assay to Find Inhibitors of Chronic Active B-Cell Receptor Signaling | Potency, µM (doses to about 46.1 µM), inactives show at the top dose activity change, negative = inhibition, actives largely listed as inhibitors | AID 493014, 2011 | hit rate 0.05% among 340,000 | ABC-DLBCL IkBa-CBG/CBR reporter, luminescence ratio, 4 h; active = well fitted inhibition curve with a large enough effect in the signal ratio, with a control signal flat, not every such curve was filed as active; inconclusive = small, poorly fitted or top-dose-only effect, or effect the other way, or a change in a side signal; the % refers to the signal ratio;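 also: plate controls were basal doxycycline-induced cells for no effect and cells given 10 µM MG132 for full effect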
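Compounds up to 46 uM were incubated four hours with TMD8 cells whose green CBG68 luciferase is fused to IkappaBalpha; red CBR luminescence normalised the signal, and concentration-effect curves were fitted to fusion, red and ratio data.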
PGK inhibitor = qHTS Assay to Find Inhibitors of Phosphoglycerate Kinase; hit rate 0.043% among 380,000; Potency, µM (series often up to 57.5 µM), for inactives: at the highest dose activity change, negative = inhibition, hits mostly inhibitors; PGK/GAPDH coupled, Kinase-Glo luminescence, 60 min; Phosphoglycerate kinase, glycosomal (Trypanosoma brucei brucei), P07378; also: % is scaled to controls: 0 for no effect and ±100 for the full control effect; nearly all actives have a fitted effect of over 60% in size
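Recombinant glycosomal PGK reaction used 1,3-bisphosphoglycerate generated in-well by GAPDH (100nM final) in 100mM TEA pH 7.6, 5mM MgCl2, 0.01% Tween-20. After 60 minutes at room temperature, ATP was read by Kinase-Glo Plus luminescence end-point.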
Tb PFK inh-1 = qHTS Assay to Find Inhibitors of T. brucei phosphofructokinase; Potency, µM (top dose mostly 57.5 µM), inactives show top-dose activity, negative = inhibition, actives largely listed as inhibitors; T. brucei PFK, ADP-Glo luminescence; ATP-dependent 6-phosphofructokinase (Trypanosoma brucei brucei), O15648; AID 485367, 2010; hit rate 0.17% among 330,000;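 also: 0% = uninhibited 1x PFK enzyme wells and -100% = no-enzyme wells; nearly all actives have a fitted effect of over 60% in size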
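Activity is normalized to no-enzyme wells (full inhibition) and 1.25 nM enzyme wells (no inhibition). Reaction: 0.5 mM F6P, 0.1 mM ATP, 45 min RT, ADP-Glo luminescence; concentration-response curves fitted and classed by quality.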
ERG-DNA inh = qHTS for Small Molecule Inhibitors of the ERG Ets/DNA interaction; Potency, µM (doses to about 76.9 µM), for the others: at the top dose FP activity, negative = inhibition, hits mostly inhibitors; hit rate 0.028% among 370,000; fluorescence polarization, His-ERG Ets domain / labelled DNA; AID 624246, 2012; active = well fitted inhibition curve with a large enough effect in the polarisation, with a control signal flat; inconclusive = small, poorly fitted or top-dose-only effect, or effect the other way, or a change in a side signal; inactive = no such curve, though single readings can be large or run the other way; the % refers to the polarisation;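 also: polarization taken with two DNA probes labelled with fluorescein and Texas red; % of control where 0% means no effect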
Target sequence (P11308 whole entry, looked up, the tested form may be a part): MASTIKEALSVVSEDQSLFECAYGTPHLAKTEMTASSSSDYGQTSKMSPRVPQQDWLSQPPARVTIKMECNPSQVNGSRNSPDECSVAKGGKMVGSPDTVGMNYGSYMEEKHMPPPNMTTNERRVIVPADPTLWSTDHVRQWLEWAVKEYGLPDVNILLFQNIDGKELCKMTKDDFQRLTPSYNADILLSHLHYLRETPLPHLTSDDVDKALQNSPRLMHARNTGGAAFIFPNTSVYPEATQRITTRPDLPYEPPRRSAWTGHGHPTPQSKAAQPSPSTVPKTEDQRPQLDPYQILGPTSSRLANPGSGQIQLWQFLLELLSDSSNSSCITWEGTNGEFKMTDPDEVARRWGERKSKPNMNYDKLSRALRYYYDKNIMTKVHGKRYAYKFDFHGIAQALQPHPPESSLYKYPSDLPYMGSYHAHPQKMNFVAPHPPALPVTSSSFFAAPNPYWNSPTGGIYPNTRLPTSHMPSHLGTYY
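His-tagged ERG Ets domain (1 uM in the protein solution; 300mM KCl, 50mM Tris-HCl, 1mM EDTA, 1mM DTT, pH 7.5) received compound, then a probe mix of 5 nM fluorescein-DNA and 100nM Texas-615-DNA. Fluorescence polarization was read for both dyes.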
Pin1 inhibitor = qHTS Assay to Find Inhibitors of Pin1; Peptidyl-prolyl cis-trans isomerase NIMA-interacting 1 (Homo sapiens), Q13526; Pin1 FP peptide displacement, HiFluor488, 10 min; Potency, µM (titrated, usually from 115 µM), for inactives: at the top dose activity, negative = inhibition, actives largely listed as inhibitors; hit rate 0.009% among 390,000; active = well fitted inhibition curve with a large enough effect in the polarisation, with a control signal flat, not every such curve was filed as active; inconclusive = small, poorly fitted or top-dose-only effect, or effect the other way, or a change in a side signal; inactive = no such curve, though single readings can be large or run the other way; the % refers to the polarisation; also: % is scaled to controls: 0 for no effect and ±100 for the full control effect
Target sequence (Q13526 whole entry, looked up): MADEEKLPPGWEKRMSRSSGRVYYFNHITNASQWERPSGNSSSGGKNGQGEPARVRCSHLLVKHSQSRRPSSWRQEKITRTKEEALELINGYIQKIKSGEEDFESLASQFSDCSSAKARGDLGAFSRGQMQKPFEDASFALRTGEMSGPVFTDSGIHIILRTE
TbPFK ATP = Tb PFK orthogonal confirmatory assay using ATP depletion (Kinase-Glo Plus) as an alternative measure of Tb PFK activity: Hit Validation; shares compounds with Tb PFK inh-1; Tb PFK enzyme, ATP depletion, Kinase-Glo Plus luminescence; Potency, µM (top dose mostly 57.5 µM), for the others: top-dose inhibition; hit rate 47% among 1,100; AID 504636, 2011; calls by dose curve; also: nearly all actives have a fitted effect of over 60% in size
Tb PFK inh-2 = Inhibitors of T. brucei phosphofructokinase: Hit Validation; shares compounds with Tb PFK inh-1; purified T. brucei PFK, ADP-Glo luminescence, 45 min; Potency, µM (series often up to 57.5 µM), for the others: at the highest dose activity change, negative = inhibition, hits mostly inhibitors; hit rate 41% among 1,100; AID 504637, 2011;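 also: plate controls were full PFK enzyme control for no effect and no enzyme control for full effect; nearly all actives have a fitted effect of over 60% in size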
Active calls of the source: *; i = inactive; u = inconclusive; x = no result shown. In the library only some 0.25% were active in any assay of this set; here they are far more common. Unless noted, calls follow the shape of the dose curve; as a rule, active = well fitted curve in the direction sought with a large enough effect; inconclusive = small, poorly fitted or top-dose-only effect, or another doubt; inactive = no such curve, though single readings can be large; an effect the other way counts as inactive or inconclusive. Potency is read from the fitted curve at half-maximal effect.

SMILES	BCR signal inh	PGK inhibitor	Tb PFK inh-1	ERG-DNA inh	Pin1 inhibitor	TbPFK ATP	Tb PFK inh-2
CCN(CC)CCCNC(=O)Cn1c(-c2cccs2)cc2cc(Cl)ccc21	x	-5%	x	3%	-4%	x	x
O=[N+]([O-])c1ccc(N2CCCCC2)cn1	2%	x	5%	1%	-3%	x	x
COc1cc(Cl)c(C)cc1NC(=O)C(OC(=O)CNC(=O)c1ccccc1)c1ccccc1 (stereo unspecified)	x	x	x	x	20%	x	x
COc1ccccc1/C=C1\SC(=S)N(NS(=O)(=O)c2ccccc2)C1=O	0%	3%	u	-1%	0%	-27%	u
CNC(=S)NNC(=O)c1cccn(Cc2cccc(Cl)c2)c1=O	1%	-5%	u	0%	40%	x	x
O=C(Cn1sc2ccccc2c1=O)NC12CC3CC(CC(C3)C1)C2	u	-2%	4.3µM*	-2%	-3%	u	9.5µM*
NC(=O)c1cc(S(=O)(=O)N2CCN(c3ccc([N+](=O)[O-])cc3)CC2)cs1	0%	-10%	21µM*	32%	-3%	12µM*	27µM*
COc1cccc(/C=C2\SC(=S)N(NS(=O)(=O)c3ccc(C)cc3)C2=O)c1OC	-2%	x	-2%	x	x	x	x
O=C(Nc1ccc(Cl)cc1)Nc1ccc(S(=O)(=O)Nc2ncccn2)cc1	u	-2%	15µM*	6%	-4%	8.5µM*	27µM*
Cc1cc2c(s1)c1c(n2C)C(=O)N(Cc2ccccc2F)C1	u	x	0%	x	x	x	x
O=S1(=O)N=C(Sc2cccc3cccnc23)c2ccccc21	x	x	x	x	-6%	x	x
O=C(O)/C=C\C(=O)Nc1ccc(N2CCN(c3ccc(Cl)c(Cl)c3)CC2)cc1	0%	-22%	u	6%	-5%	5.4µM*	11µM*
Cc1noc(NS(=O)(=O)c2ccc(NC(=O)c3cnc4scc(C)n4c3=O)cc2)c1C	9%	-2%	u	11%	u	-28%	u
CCC/C=C1/CCCOC(C(=O)NCC2CC2)(C(F)(F)F)C1 (stereo unspecified)	x	x	x	x	-2%	x	x
Cc1ccc(C)c2nc3sc(C(=O)N4CCCc5ccccc54)c(N)c3cc12	u	4%	0%	0%	u	x	x
CC(=O)OCC(NC(=O)C1CCCN1C(=O)OC(C)(C)C)C1OC(n2cc(F)c(=O)[nH]c2=O)C(OC(C)=O)C1OC(C)=O (stereo unspecified)	x	x	x	x	2%	x	x
CN1CCc2cccc3c2[C@H]1Cc1ccc(O)c(O)c1-3	u	-2%	1.9µM*	-6%	u	2.7µM*	6.7µM*
CS(=O)(=O)N1Cc2ccccc2CC1C(=O)OCC(=O)Nc1ccc2ccccc2c1 (stereo unspecified)	13%	-4%	u	1%	15%	u	-23%
COc1cc(C#N)ccc1OCC(=O)Nc1ccc(C)c(S(=O)(=O)N2CCOCC2)c1	-17%	3%	-3%	3%	6%	x	x
Cc1noc(NS(=O)(=O)c2ccc(NC(=O)CCCOc3ccc(Cl)cc3Cl)cc2)c1C	-3%	-6%	-10%	4%	u	x	x
Cc1cc2c(s1)c1cnn(Cc3ccc4ccccc4c3)c(=O)c1n2C	x	x	x	x	-3%	x	x
CNC(=S)NNC(=O)c1cccn(Cc2ccc(Cl)c(Cl)c2)c1=O	u	1%	8.5µM*	1%	3%	2.7µM*	8.5µM*
CS(=O)(=O)N1Cc2ccccc2CC1C(=O)OCC(=O)NCc1ccccc1 (stereo unspecified)	-9%	-8%	u	6%	-10%	x	x
Cc1cc(NS(=O)(=O)c2ccc(NC(=O)c3cnc4scc(C)n4c3=O)cc2)nc(C)n1	-14%	-4%	u	-7%	8%	x	x
O=C1CCc2cc(S(=O)(=O)Nc3cccc(C(F)(F)F)c3)ccc2N1	x	x	x	x	3%	x	x
SMILES	BCR signal inh	PGK inhibitor	Tb PFK inh-1	ERG-DNA inh	Pin1 inhibitor	TbPFK ATP	Tb PFK inh-2
Fc1ccc(CNc2ncnc3cc(Cl)ccc23)cc1	0%	i	19µM*	11%	2%	u	27µM*
Fc1cccc(CNc2ncnc3ccc(-c4ccccc4Cl)cc23)c1	-8%	x	1%	x	x	x	x
COc1cc(OC)cc(-c2csc(N3CCC(C(N)=O)CC3)n2)c1	x	x	x	x	1%	x	x
Cc1noc(NS(=O)(=O)c2ccc(NC(=O)COc3ccc(Cl)cc3Cl)cc2)c1C	-1%	-8%	12µM*	14%	-17%	5.4µM*	12µM*
N#Cc1nc(Nc2cccc(F)c2)nc(NC2CCCC2)n1	x	x	x	x	-9%	x	x
O=C(COc1ccc(Cl)cc1Cl)Nc1cccnc1	u	-1%	u	-6%	4%	u	u
O=C(COc1ccc(Cl)cc1Cl)N/N=C/c1cccnc1	-4%	-8%	u	-1%	-8%	x	x
Cc1ccc(C)c2nc3sc(C(=O)O)cc3cc12	u	0%	u	-8%	3%	-23%	u
C=CCNC(=S)NNC(=O)c1cccn(Cc2ccc(Cl)c(Cl)c2)c1=O	u	-1%	8.5µM*	6%	7%	8.5µM*	11µM*
O=C(COc1ccc(F)c(Cl)c1)c1ccc[nH]1	-5%	-4%	u	1%	12%	u	u
O=[N+]([O-])c1ccc(N2CCN(c3cccc(Cl)c3)CC2)cn1	u	-1%	12µM*	-3%	-12%	u	5.4µM*
O=C(NCCCN1CCCCCC1)c1ccc(CS(=O)(=O)Cc2ccccc2F)o1	-10%	6%	u	-15%	5%	-31%	u
CC1CCN(CCCNC(=O)c2ccc(CS(=O)(=O)Cc3ccccc3F)o2)CC1	0%	3%	-3%	-1%	1%	x	x
Cc1ccc(NC(=O)COc2ccc(Cl)cc2Cl)cc1S(=O)(=O)N1CCOCC1	13%	-1%	u	-2%	4%	u	u
O=C(CN1C(=O)c2ccccc2C1=O)NCCc1c[nH]c2ccc(Cl)cc12	u	-10%	u	8%	12%	21µM*	30µM*
C/C(=N\NC(=O)c1cc(O)cc(O)c1)c1ccc(NC(=O)Cc2ccccc2)cc1	u	7.9µM*	u	-12%	x	u	u
